# From the supplement of paper PMC8728848
# Shown is part of a subset that was picked to be rich in the strongest signals.
# Tests used:
# Test in all cases: glycan array binding signal (z-score within array); higher = stronger binding
# Conditions in all cases: glycan notation: IUPAC condensed, linker removed
# [1] = biological target: Fuc(a1-2)Gal(b1-3)GalNAc(b1-3)Gal(a1-4)Gal(b1-4)Glc
# Summary of the method: (§1)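 From the Consortium for Functional Glycomics database, 3228 arrays were curated, keeping only those whose protein sequence was available. Binding is given as a within-array Z-score averaged across arrays sharing a protein sequence and across linkers. Negative Z-scores can be read as non-binding.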
# [2] = biological target: Fuc(a1-2)Gal(b1-3)GlcNAc(b1-3)[Neu5Ac(a2-6)Gal(b1-4)GlcNAc(b1-6)]Gal(b1-4)Glc
# Summary of the method: as §1
# [3] = biological target: Fuc(a1-2)Gal(b1-3)[Fuc(a1-4)]GlcNAc(b1-2)Man(a1-3)[Fuc(a1-2)Gal(b1-3)[Fuc(a1-4)]GlcNAc(b1-2)Man(a1-6)]Man(b1-4)GlcNAc(b1-4)[Fuc(a1-6)]GlcNAc(b1-4)[Fuc(a1-6)]GlcNAc
# Summary of the method: as §1
# [4] = biological target: Fuc(a1-2)Gal(b1-4)[Fuc(a1-3)]GlcNAc(b1-3)GalNAc
# Summary of the method: as §1
# [5] = biological target: Fuc(a1-2)Gal6S(b1-3)GlcNAc6S
# Summary of the method: as §1
# [6] = biological target: Fuc(a1-2)[Gal(a1-3)]Gal(b1-4)[Fuc(a1-3)]Glc
# Summary of the method: as §1
# [7] = biological target: Fuc(a1-2)[Gal(a1-4)]Gal(b1-4)GlcNAc
# Summary of the method: as §1
# [8] = biological target: Fuc(a1-2)[GalNAc(a1-3)]Gal(b1-3)GalNAc(b1-3)Gal(a1-4)Gal(b1-4)Glc
# Summary of the method: as §1
# [9] = biological target: Fuc(a1-2)[GalNAc(a1-3)]Gal(b1-4)GlcNAc(b1-3)Gal(b1-4)GlcNAc(b1-3)Gal(b1-4)GlcNAc
# Summary of the method: as §1
# [10] = biological target: Fuc(a1-2)[GalNAc(a1-3)]Gal(b1-4)GlcNAc(b1-3)GalNAc
# Summary of the method: as §1
# [11] = biological target: Fuc(a1-2)[GalNAc(a1-3)]Gal(b1-4)[Fuc(a1-3)]GlcNAc(b1-3)GalNAc
# Summary of the method: as §1
# [12] = biological target: Fuc(a1-3)[Gal(b1-4)]GlcNAc(b1-2)Man
# Summary of the method: as §1
# [13] = biological target: Fuc(a1-3)[Gal3S(b1-4)]GlcNAc
# Summary of the method: as §1
# [14] = biological target: Fuc(a1-3)[GalNAc(b1-4)]GlcNAc
# Summary of the method: as §1
# Fuc(a1-4)GlcNAc = biological target: Fuc(a1-4)GlcNAc
# Summary of the method: as §1
# Gal(b1-3)GalNAc(b1-3)Gal = biological target: Gal(b1-3)GalNAc(b1-3)Gal
# Summary of the method: as §1
# [15] = biological target: Gal(b1-3)GlcNAc(b1-3)Gal(b1-4)[Fuc(a1-3)]GlcNAc
# Summary of the method: as §1
# [16] = biological target: Gal(b1-3)[Neu5Ac(b2-6)]GalNAc
# Summary of the method: as §1
# Gal(b1-4)Glc6S = biological target: Gal(b1-4)Glc6S
# Summary of the method: as §1
# [17] = biological target: Gal(b1-4)GlcNAc(b1-3)Gal(b1-3)GlcNAc
# Summary of the method: as §1
# [18] = biological target: Gal(b1-4)GlcNAc(b1-3)Gal(b1-4)GlcNAc(b1-2)[Gal(b1-4)GlcNAc(b1-3)Gal(b1-4)GlcNAc(b1-6)]Man(a1-6)[Gal(b1-4)GlcNAc(b1-3)Gal(b1-4)GlcNAc(b1-2)Man(a1-3)]Man(b1-4)GlcNAc(b1-4)GlcNAc
# Summary of the method: as §1
# [19] = biological target: Gal(b1-4)GlcNAc(b1-3)Gal(b1-4)[Fuc(a1-3)]GlcNAc(b1-3)Gal(b1-4)[Fuc(a1-3)]GlcNAc
# Summary of the method: as §1
# [20] = biological target: Gal(b1-4)GlcNAc(b1-3)[Gal(b1-4)GlcNAc(b1-6)]Gal(b1-4)GlcNAc
# Summary of the method: as §1
# [21] = biological target: Gal(b1-4)GlcNAc(b1-3)[GlcNAc(b1-6)]Gal(b1-4)GlcNAc
# Summary of the method: as §1
# Gal(b1-6)Gal = biological target: Gal(b1-6)Gal
# Summary of the method: as §1
# Gal3S(b1-4)Glc = biological target: Gal3S(b1-4)Glc
# Summary of the method: as §1
# Gal3S6S(b1-4)GlcNAc6S = biological target: Gal3S6S(b1-4)GlcNAc6S
# Summary of the method: as §1
# GalNAc(b1-3)Gal = biological target: GalNAc(b1-3)Gal
# Summary of the method: as §1
# [22] = biological target: GalNAc(b1-3)Gal(a1-4)Gal(b1-4)GlcNAc
# Summary of the method: as §1
# GalNAc(b1-6)GalNAc = biological target: GalNAc(b1-6)GalNAc
# Summary of the method: as §1
# [23] = biological target: GlcNAc(b1-3)Gal(b1-4)GlcNAc(b1-3)Gal(b1-4)GlcNAc(b1-2)[GlcNAc(b1-3)Gal(b1-4)GlcNAc(b1-3)Gal(b1-4)GlcNAc(b1-6)]Man(a1-6)[GlcNAc(b1-3)Gal(b1-4)GlcNAc(b1-3)Gal(b1-4)GlcNAc(b1-2)Man(a1-3)]Man(b1-4)GlcNAc(b1-4)[Fuc(a1-6)]GlcNAc
# Summary of the method: as §1
# [24] = biological target: GlcNAc(b1-3)Gal(b1-4)GlcNAc(b1-3)Gal(b1-4)GlcNAc(b1-3)Gal(b1-4)GlcNAc(b1-2)Man(a1-3)[GlcNAc(b1-3)Gal(b1-4)GlcNAc(b1-3)Gal(b1-4)GlcNAc(b1-3)Gal(b1-4)GlcNAc(b1-2)Man(a1-6)]Man(b1-4)GlcNAc(b1-4)GlcNAc
# Summary of the method: as §1
# [25] = biological target: GlcNAc(b1-3)Gal(b1-4)GlcNAc(b1-3)Gal(b1-4)GlcNAc(b1-3)Gal(b1-4)GlcNAc(b1-3)Gal(b1-4)GlcNAc(b1-2)Man(a1-3)[GlcNAc(b1-3)Gal(b1-4)GlcNAc(b1-3)Gal(b1-4)GlcNAc(b1-3)Gal(b1-4)GlcNAc(b1-3)Gal(b1-4)GlcNAc(b1-2)Man(a1-6)]Man(b1-4)GlcNAc(b1-4)[Fuc(a1-6)]GlcNAc
# Summary of the method: as §1
# [26] = biological target: GlcNAc(b1-3)[GlcNAc(b1-6)]Gal(b1-4)GlcNAc
# Summary of the method: as §1
# Kdn(a2-3)Gal(b1-3)GalNAc = biological target: Kdn(a2-3)Gal(b1-3)GalNAc
# Summary of the method: as §1
# Man(a1-3)[Man(a1-6)]Man = biological target: Man(a1-3)[Man(a1-6)]Man
# Summary of the method: as §1
# [27] = biological target: Man(a1-3)[Man(a1-6)]Man(a1-6)[Man(a1-3)]Man
# Summary of the method: as §1
# Man(a1-6)Man = biological target: Man(a1-6)Man
# Summary of the method: as §1
# [28] = biological target: Neu5Ac(a2-3)Gal(b1-3)]Neu5Ac(a2-3)Gal(b1-4)]GlcNAc
# Summary of the method: as §1
# Neu5Ac(a2-3)Gal(b1-4)Glc = biological target: Neu5Ac(a2-3)Gal(b1-4)Glc
# Summary of the method: as §1
# [29] = biological target: Neu5Ac(a2-3)Gal(b1-4)GlcNAc(b1-3)Gal
# Summary of the method: as §1
# [30] = biological target: Neu5Ac(a2-3)Gal(b1-4)GlcNAc(b1-3)Gal(b1-4)[Fuc(a1-3)]GlcNAc
# Summary of the method: as §1
# [31] = biological target: Neu5Ac(a2-3)Gal(b1-4)GlcNAc(b1-3)GalNAc
# Summary of the method: as §1
# [32] = biological target: Neu5Ac(a2-3)Gal(b1-4)[Fuc(a1-3)]GlcNAc(b1-3)Gal(b1-4)GlcNAc
# Summary of the method: as §1
# [33] = biological target: Neu5Ac(a2-3)Gal(b1-4)[Fuc(a1-3)]GlcNAc(b1-3)GalNAc
# Summary of the method: as §1
# [34] = biological target: Neu5Ac(a2-3)[GalNAc(b1-4)]Gal(b1-4)GlcNAc(b1-3)GalNAc
# Summary of the method: as §1
# [35] = biological target: Neu5Ac(a2-6)Gal(b1-4)GlcNAc
# Summary of the method: as §1
# [36] = biological target: Neu5Ac(a2-6)Gal(b1-4)GlcNAc(b1-2)Man(a1-3)[GlcNAc(b1-2)Man(a1-6)]Man(b1-4)GlcNAc(b1-4)GlcNAc
# Summary of the method: as §1
# [37] = biological target: Neu5Ac(a2-6)Gal(b1-4)GlcNAc(b1-3)Gal(b1-4)GlcNAc(b1-3)[Neu5Ac(a2-6)Gal(b1-4)GlcNAc(b1-3)Gal(b1-4)GlcNAc(b1-6)]GalNAc
# Summary of the method: as §1
# [38] = biological target: Neu5Ac(a2-6)Gal(b1-4)GlcNAc(b1-3)Gal(b1-4)GlcNAc(b1-6)[Gal(b1-3)]GalNAc
# Summary of the method: as §1
# [39] = biological target: Neu5Ac(a2-8)Neu5Ac(a2-3)Gal(b1-4)GlcNAc
# Summary of the method: as §1
# [40] = biological target: Neu5Ac(a2-8)Neu5Ac(a2-8)Neu5Ac(a2-3)Gal(b1-4)Glc
# Summary of the method: as §1
# [41] = biological target: Neu5Gc(a2-3)Gal(b1-4)GlcNAc
# Summary of the method: as §1
# [42] = biological target: Neu5Gc(a2-8)Neu5Ac(a2-3)Gal(b1-4)GlcNAc
# Summary of the method: as §1
binder,measurement,setting,value
GS13814A-bth-462-26-462 (Bacteroides thetaiotaomicron) (protein) DDRDNLMVNDQIGLLHSTYTETEIFRGMDTPYQLFVIKSGKGKQETEVSISVDETVLQSYNTDNGTSIQLLPSDCYTILQPALRLNDSDYRKAFDIKWNADRLSDLLSTGKEYGLPIQMSVVQNFISADDERLKTIIVPTIKEPYLQMDVPGMSPVTDFMPTFGDLNERELFVKIRTNYSNDEDISFQIEVDPQLVIDYNTAHGTAYKMLPESSFTVDNKGVILTGMKETFIKIKYHKKGLIPEEGTYLFGDYVLPLRITSVSKYGISPDAASKLYTVKFQPDPIDKKGWSVIDFNNCCTQDGGWYLNMGWGVESLIDNNPGTQWLCRWDVKEPLPYYFVFDMGKEYTLFRFGFANPVAPAAHVWAGTSKAGYVEASIDNENWVKLKDWTSPKIGEPNVNMDVPATQARYIRFVITDTYPTYDGLRVSLGEVYAWGM,glycan array binding signal (z-score),[1],-0.308
same,glycan array binding signal (z-score),[2],-0.718
same,glycan array binding signal (z-score),[3],0.703
same,glycan array binding signal (z-score),[4],2.19
same,glycan array binding signal (z-score),[5],3.15
same,glycan array binding signal (z-score),[6],0.027
same,glycan array binding signal (z-score),[7],1.11
same,glycan array binding signal (z-score),[8],1.01
same,glycan array binding signal (z-score),[9],-0.363
same,glycan array binding signal (z-score),[10],-0.276
same,glycan array binding signal (z-score),[11],2.42
same,glycan array binding signal (z-score),[12],0.981
same,glycan array binding signal (z-score),[13],1.23
same,glycan array binding signal (z-score),[14],2.12
same,glycan array binding signal (z-score),Fuc(a1-4)GlcNAc,14.3
same,glycan array binding signal (z-score),Gal(b1-3)GalNAc(b1-3)Gal,0.61
same,glycan array binding signal (z-score),[15],0.725
same,glycan array binding signal (z-score),[16],-0.165
same,glycan array binding signal (z-score),Gal(b1-4)Glc6S,-0.019
same,glycan array binding signal (z-score),[17],-0.895
same,glycan array binding signal (z-score),[18],-0.241
same,glycan array binding signal (z-score),[19],0.104
same,glycan array binding signal (z-score),[20],-0.298
same,glycan array binding signal (z-score),[21],-0.604
same,glycan array binding signal (z-score),Gal(b1-6)Gal,0.332
same,glycan array binding signal (z-score),Gal3S(b1-4)Glc,-0.952
same,glycan array binding signal (z-score),Gal3S6S(b1-4)GlcNAc6S,2.45
same,glycan array binding signal (z-score),GalNAc(b1-3)Gal,-0.506
same,glycan array binding signal (z-score),[22],2.74
same,glycan array binding signal (z-score),GalNAc(b1-6)GalNAc,-0.44
same,glycan array binding signal (z-score),[23],0.296
same,glycan array binding signal (z-score),[24],-0.256
same,glycan array binding signal (z-score),[25],1.41
same,glycan array binding signal (z-score),[26],-0.285
same,glycan array binding signal (z-score),Kdn(a2-3)Gal(b1-3)GalNAc,0.216
same,glycan array binding signal (z-score),Man(a1-3)[Man(a1-6)]Man,0.087
same,glycan array binding signal (z-score),[27],-1
same,glycan array binding signal (z-score),Man(a1-6)Man,0.563
same,glycan array binding signal (z-score),[28],2.12
same,glycan array binding signal (z-score),Neu5Ac(a2-3)Gal(b1-4)Glc,2.85
same,glycan array binding signal (z-score),[29],-0.359
same,glycan array binding signal (z-score),[30],-1.35
same,glycan array binding signal (z-score),[31],-0.818
same,glycan array binding signal (z-score),[32],2.69
same,glycan array binding signal (z-score),[33],2.14
same,glycan array binding signal (z-score),[34],-1.22
same,glycan array binding signal (z-score),[35],-0.069
same,glycan array binding signal (z-score),[36],0.48
same,glycan array binding signal (z-score),[37],-1.35
same,glycan array binding signal (z-score),[38],-0.806
same,glycan array binding signal (z-score),[39],-1.27
same,glycan array binding signal (z-score),[40],-1.35
same,glycan array binding signal (z-score),[41],1.47
same,glycan array binding signal (z-score),[42],-0.879
